# According to PubChem BioAssay (NCATS):
# Inconclusive results are not listed. The source made the active and inactive calls. The call rests on the fitted dose curve; in most records, active means well fitted inhibition curve with a large enough effect; inconclusive means small, poorly fitted or top-dose-only effect; inactive means no such curve, though single readings can be large or run the other way.
# Molecular target: Endonuclease 4 (Escherichia coli (strain K12)) (UniProt P0A6C1)
# Assay: Counterscreen for APE1 Inhibitors: qHTS Validation Assay for Inhibitors of Endonuclease IV (AID 1708)
# Conditions: E. coli endonuclease IV, DNA cleavage fluorescence; series mostly up to 57.1 µM
# From the text: Assay Provider: David M. Wilson, III, National Institute on Aging, NIH
# Screening Center PI: Austin, C.P.
# Screening Center: NIH Chemical Genomics Center [NCGC]
# Escherichia coli endonuclease IV (Endo IV) is the key member of the AP endonuclease superfamily that catalyzes the cleavage of damaged DNA backbone immediately 5' of an AP site. E. coli EndoIV has the same functional activities as human APE1 but has no sequence or structural homology to the human protein. Herein, we utilize E. coli EndoIV to counter screen compound libraries as part of a high-throughput campaign for APE1 inhibitor identification. A concentration-response screen of the LOPAC1280 collection was performed under experimental conditions identical to those used in the APE1 screen.
# Inhibition of APE1 activity was screened by utilizing double-stranded short substrate containing tetrahydrofuran (THF) abasic site labeled with rhodamine-type fluorophore (TAMRA) at the 5'-end and with non-fluorescent Black Hole Quencher-2 (BHQ-2) at the opposing 3'-end. An increase in the fluorescence intensity due to incision of the abasic site by APE1 was used to measure the enzyme activity.
# Buffer: 50 mM Tris-HCl (pH 7.5) containing 50mM NaCl, 2 mM MgCl2, 1 mM DTT and 0.01% Tween-20.
# Buffer in columns 3 and 4 as negative control (no enzyme).
# Substrate: 50 nM final concentration of TAMRA/BHQ-2 substrate dispensed throughout the plate.
# Enzyme: 2 nM E. coli EndoIV final concentration in columns 1, 2, 5-48. Column 1 is neutral (100% activity).
# Control: Pintool transfer of control inhibitor NSC-13755 to column 2 of all assay plates. Two-fold, 16 pt dilution in duplicate to produce final concentrations in the 5.75 uM - 0.175 nM range.
# Three uL of enzyme were dispensed to 1536-well Greiner black solid bottom plates. Compounds (23 nL) were transferred via Kalypsys pintool. The plates were incubated for 15 min at room temperature, and then 1 uL of substrate solution was added to start the reaction. The plates were immediately transferred into ViewLux High-throughput CCD imager (Perkin-Elmer) in order to measure the reaction progress in kinetic mode (three reads every 60 seconds) using 525 nm excitation and 598 nm emission fluorescence protocol. The fluorescence intensity difference between the third and the first time points was used to compute reaction progress.
row,SMILES,outcome
1,COc1ccc(CCN)cc1O,inactive
2,C[C@@H]1O[C@@H](O[C@H]2C[C@@H](O)[C@]3(CO)[C@@H]4C(CC[C@]3(O)C2)[C@@]2(O)CC[C@H](C3=CC(=O)OC3)[C@@]2(C)C[C@H]4O)[C@H](O)[C@H](O)[C@H]1O (stereo partly drawn),inactive
3,Oc1ccccc1O,inactive
4,COC(=O)c1cc2c(cn1)[nH]c1ccccc12,inactive
5,N#C/C(=C\c1ccc(O)c(O)c1)C(=O)NCCCNC(=O)/C(C#N)=C/c1ccc(O)c(O)c1,inactive
6,CN[C@H](CC(C)C)C(=O)N[C@H]1C(=O)N[C@@H](CC(N)=O)C(=O)N[C@H]2C(=O)N[C@H]3C(=O)N[C@H](C(=O)N[C@H](C(=O)O)c4cc(O)cc(O)c4-c4cc3ccc4O)[C@H](O)c3ccc(c(Cl)c3)Oc3cc2cc(c3O[C@@H]2O[C@H](CO)[C@@H](O)[C@H](O)[C@H]2O[C@H]2C[C@](C)(N)[C@H](O)[C@H](C)O2)Oc2ccc(cc2Cl)[C@H]1O,inactive
7,CN1CCN(c2ccc3ccccc3n2)CC1,inactive
8,COc1cc(CCN)ccc1O,inactive
9,CP(=O)(O)CCCN,inactive
10,C[N+]1(C)CCc2cc3c(cc2C1C1OC(=O)c2c1ccc1c2OCO1)OCO3 (stereo not drawn),inactive
11,CC(C)NC[C@H](O)COc1cccc2[nH]ccc12,inactive
12,N#CC(C#N)=Cc1ccc([N+](=O)[O-])c(O)c1,inactive
13,C=CCN1CCC2(C)c3cc(O)ccc3CC1C2C (stereo not drawn),inactive
14,CC(O)C(C)OC(=O)[C@@H]1C[C@@H]2c3cccc4c3c(cn4C(C)C)C[C@H]2N(C)C1 (stereo partly drawn),inactive
15,CN1CCc2cc(O)cc3c2C1Cc1ccc(O)c(O)c1-3 (stereo not drawn),inactive
16,COc1ccc2[nH]cc(CCN(C)C)c2c1,inactive
17,CC(=O)OCC1=C(C(=O)[O-])N2C(=O)[C@@H](NC(=O)CCC[C@@H](N)C(=O)[O-])[C@H]2SC1.[Zn+2],inactive
18,O=[N+]([O-])c1ccc(O[C@@H]2O[C@H](CO)[C@@H](O)[C@H](O)[C@H]2F)c([N+](=O)[O-])c1,inactive
